Screening results as filed in PubChem.
TDP1 inh: TDP1 (human) enzyme inhibition; recombinant TDP1, AlphaScreen DNA substrate cleavage; Potency, µM (highest dose often 130 µM), usual class: inhibitors; Q9NUW8; actives 0.28% (n = 350,000); further: nearly all actives have a fitted effect of over 40% in size
Target sequence (Q9NUW8 whole entry, looked up): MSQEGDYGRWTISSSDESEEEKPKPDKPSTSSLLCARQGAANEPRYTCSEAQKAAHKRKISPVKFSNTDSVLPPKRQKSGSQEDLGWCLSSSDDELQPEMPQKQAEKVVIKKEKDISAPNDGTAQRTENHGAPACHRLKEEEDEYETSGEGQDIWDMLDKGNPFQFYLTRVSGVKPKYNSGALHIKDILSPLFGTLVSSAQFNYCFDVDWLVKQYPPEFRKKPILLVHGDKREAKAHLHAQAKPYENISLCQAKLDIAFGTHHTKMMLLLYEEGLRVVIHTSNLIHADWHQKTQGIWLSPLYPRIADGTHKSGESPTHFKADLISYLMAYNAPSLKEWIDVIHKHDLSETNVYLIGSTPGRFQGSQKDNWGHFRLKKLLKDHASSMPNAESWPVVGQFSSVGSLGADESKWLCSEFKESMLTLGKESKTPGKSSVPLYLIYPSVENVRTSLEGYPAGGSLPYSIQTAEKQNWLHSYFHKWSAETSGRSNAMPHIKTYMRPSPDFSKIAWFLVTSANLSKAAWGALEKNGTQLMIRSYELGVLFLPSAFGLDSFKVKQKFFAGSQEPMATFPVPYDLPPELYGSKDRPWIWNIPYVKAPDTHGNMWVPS
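Tdp1 1 nM final; 15 min RT w/ cpd; substrate 15 nM, 5 min; beads 10 ug/ml, 10 min; AlphaScreen read. Neg ctrl: no enzyme.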
TGFb SMAD3 inh: inhibitors of TGF-b signaling; HepG2 CAGA-GFP TGF-b/SMAD3 reporter, GFP fluorescence, 18 h; TGF-beta stimulated, 500 pg/mL final; Potency, µM (series often up to 46.1 µM), usual class: inhibitors; actives 1.2% (n = 410,000); AID 588855; further: nearly all actives have a fitted effect of over 65% in size
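Cell-based qHTS in HEPG2 carrying a CAGA-GFP Smad reporter; compounds added before 500 pg/mL final TGF-beta, 18 h incubation at 37 degrees C, GFP fluorescence quantified per cell by imaging cytometry.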
TDP1 cell noCPT: qHTS for Inhibitors of human tyrosyl-DNA phosphodiesterase 1 (TDP1): qHTS in cells in absence of CPT | DT40 Tdp1-/- hTDP1 cells, no CPT, ATP luminescence, 48 h | Potency, µM (top dose mostly 46.2 µM), actives largely listed as inhibitors | actives 15% (n = 420,000); further: nearly all actives have a fitted effect of over 55% in size
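Growth of hTDP1-complemented DT40 Tdp1-knockout cells is measured by ATP luminescence after at least 48 hr compound exposure at 37 °C, with DMSO substituting for the 20 nM CPT used in the parallel screen.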
HepG2 tox: HepG2 cytotoxicity, counter-screen for TGF-b inhibitors. HepG2 CAGA-GFP viability, ATP luminescence, 18 h. Potency, µM (top dose mostly 46.1 µM), usual class: cytotoxic. actives 0.76% (n = 410,000). AID 588856
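HepG2 CAGA-GFP cells (1000/well, DMEM with 1% FBS) received compound, then TGF-beta at 500 pg/mL final, and were incubated 18 hours at 37 degrees C. Viability was read by CellTiter-Glo luminescence. Media-only wells were set as complete cell-killing and DMSO as no toxicity.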
IL-1B inflam inh: inflammasome signaling inhibition, IL-1 beta readout | THP-1 LPS/ATP IL-1B secretion, AlphaLISA, 16 h; active compounds read low | activity change, % at 57.5 µM | actives 4.7% (n = 360,000); in the data active means activity change below about -50%; inconclusive means mostly about -30% to -49%
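THP-1 cells pretreated 1 hr with compounds (up to 57.5 uM final), then stimulated with LPS (250 ng/mL final) plus ATP (1.25 mM final); secreted IL-1B measured by AlphaLISA after 16 hr, decreased signal indicating inhibition.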
DT40 TDP1 CPT: growth inhibition of DT40 Tdp1-/-;hTDP1 cells with camptothecin (screen for TDP1 inhibitors); actives 12% (n = 420,000); chicken DT40 Tdp1-/-;hTDP1 cells + 20 nM CPT, ATP luminescence, 48 h; AID 686979; Potency, µM (series often up to 46.2 µM), hits mostly inhibitors; further: nearly all actives have a fitted effect of over 55% in size
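Cell growth measured by CellTiter-Glo luminescence after a minimum 48 h, 37 C compound exposure with 20 nM CPT in Tdp1-knockout DT40 cells stably expressing hTDP1, seeded 400/well; qHTS titration format.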
Hits are given with their value; . = inactive; ? = inconclusive; / = not tested or not shown; ! = not confirmed by another sample; [ ] = remark or other dose. Rows were chosen to be rich in hits. Some 18% of all compounds tested hit in one or more screens of this group. Unless noted, the call rests on the fitted dose curve; in most records, active means well fitted curve in the direction sought with a large enough effect; inconclusive means small, poorly fitted or top-dose-only effect, or another doubt; inactive means no such curve, though single readings can be large; an effect the other way counts as inactive or inconclusive.

SMILES	TDP1 inh	TGFb SMAD3 inh	TDP1 cell noCPT	HepG2 tox	IL-1B inflam inh	DT40 TDP1 CPT
COc1ccccc1C(=O)NC(CCSC)C(=O)OCC(=O)N1CCCC1=O (stereo unspecified)	.	.	.	.	.	.
O=c1n(Cc2ccccc2Cl)c2ccccc2c2nc(-c3ccccc3)nn12	.	.	.	.	/	.
COc1ccccc1/C=C1\SC(=S)N(CCC(=O)N2CCCCC2CCO)C1=O (stereo unspecified)	.	.	?	.	?	16.4µM
CCCCCc1c(-c2cccc(Cl)c2)ncn1CCc1ccccc1OC	/	/	23.1µM	/	.	23.1µM
CCOC(=O)[C@]12CCC=C1N(CCC1=CCCCC1)C(=O)[C@H](CC(=O)N1CCC(c3ccccc3)CC1)C2	/	/	18.4µM	/	.	?
Cc1c(C(=O)NCC2CCCN(C)C2)cnn1-c1ncc2c(n1)-c1ccccc1CCC2 (stereo unspecified)	/	/	.	/	/	.[9.04 µM]
CCc1nc2ccc(C(=O)N3CCN(C(=O)c4ccco4)CC3)cn2c1N(C)Cc1nccs1	/	.	.	.	.	.
CC(C)c1ccc(C2=NC(c3ccncc3)=Nc3ccc(F)cc3N2)cc1	.	.	?	.	/	23µM
Cc1nn(C)c2c1NC(=O)CS2	/	.	.	.	.	.
NC(CCc1ccccc1)c1csc(NC(=O)Nc2cccc(Cl)c2)n1 (stereo unspecified)	/	?	23µM	16µM	-61	26µM
CCO[C@@H]1OC(C(=O)N2CCN(C)CC2)=C[C@H](c2ccc(C(F)(F)F)cc2)[C@H]1CCCO	.	.	.	.	.	.
O=S(=O)(c1ccccc1C(F)(F)F)N1CCN(S(=O)(=O)c2ccccc2C(F)(F)F)CC1	.	.	.	.	.	?
Cc1ccsc1-c1cc2nc(NCCCN(C)C)n(C)c(=O)c2s1	/	.	23µM	.	.	23µM
Nc1cc(=O)[nH]c(SCc2ccc(Cl)cc2Cl)n1	/	.	7.31µM	.	.	8.2µM
COc1ccccc1NC(=O)COc1ccc(-c2nn(C)c(=O)c3ccccc23)cc1	.	7.9µM!	7.3µM	.	.	13µM
Cc1ccc2c(c1)c(=O)c1ccccc1n2CCCC(=O)Nc1ccc(Cl)cc1C	.[12.3 µM]	?	?	.	/	?
Cn1c(=O)c2sccc2n2c(CCCC(=O)Nc3ccc(F)c(F)c3)nnc12	.	.	?	.	/	.
COc1cc(C(=O)Nc2ccccc2N2CCCCC2)cc(OC)c1OC	/	?	21µM	.	.	?
N#Cc1ccccc1OC1=NS(=O)(=O)c2ccccc21	.	/	/	/	/	/
O=C(CN1C(=O)c2ccccc2S1(=O)=O)NCc1cccs1	.	.	.	.	.	.
COc1ccc(NC(=O)c2oc3ccccc3c2NC(=O)Cc2ccc(F)cc2)c(OC)c1	.	.	8.2µM	.	/	12µM
CN(CC(=O)NCC1CCCCC1)CC(=O)Nc1ccc(F)cc1	.	.	.	.	.	.
C=C(C)CNC(=S)NNC(=O)CCn1c2ccc(Cl)cc2c2cc(Cl)ccc21	.	?	?	.	-100	?
CC1(C)SC2[C@@H](N=CN3CCCCCC3)C(=O)N2[C@H]1C(=O)O (stereo partly specified)	.	/	/	/	/	/
CCOC(=O)C1CCN(S(=O)(=O)c2cc(-c3cc(C)no3)ccc2OC)CC1	.	.	.	.	/	.
O=S(=O)(c1ccc2c(c1)OCCO2)N1CCN(c2ncnc3sccc23)CC1	.	?	2.31µM	.	.	5.17µM
CC1CC(C)(C)CC2(C1)NC(=O)N(CC(=O)Nc1cc(C(F)(F)F)ccc1N1CCCCC1)C2=O (stereo unspecified)	/	.	?	.	.	?
O=P(O)(Cc1ccccc1)c1ccccc1	/	.	.	.	.	.
COC(=O)c1nn(-c2ccc(-c3ccccc3)cc2)cc1O	.	.	?	.	.	.
